Laboratory results reported in PubChem BioAssay AID2284123 (EPA ToxCast).
Calls of active or inactive are those of the source. Rule for the calls: active = hit-call score of the fitted dose curve at least 0.9, where 1 is the maximum; inactive = score below 0.9.

Each molecule was assayed against human PDE10A2 Phosphodiesterase, PDE10A (gene 10846) (UniProt Q9Y233) (assay: ERF_FR_ENZ_hPDE10A: Eurofins (ERF) Enzymatic LeadHunter Assay for human PDE10A2 Phosphodiesterase).
Protocol: ERF_FR_ENZ_hPDE10A is a biochemical, single-readout assay that uses extracted gene-proteins in a cell-free assay. Measurements were taken 0.33 hour after chemical dosing in a 96-well plate. See PDE10A2 Human Phosphodiesterase Enzymatic Assay, Cerep.ERF_FR_ENZ_hPDE10A is an assay component calculated from the ERF_FR_ENZ_hPDE10A assay. It is designed to measure enzyme activity using a type of enzyme reporter as detected by scintillation counting with radiometry technology.Data from the assay component ERF_FR_ENZ_hPDE10A was analyzed at the assay endpoint, ERF_FR_ENZ_hPDE10A, in the positive analysis fitting direction relative to DMSO as the negative control and baseline of activity. Using a type of enzyme reporter, loss-of-signal activity can be used to understand changes in enzymatic activity as they relate to gene PDE10A. To generalize the intended target to other relatable targets, this assay endpoint is annotated to the phosphodiesterase intended target family, where the subfamily is cyclic nucleotide signaling.
Human cells are incubated for 20 minutes at room temprature with [3H]cAMP + cAMP (0.2uM) as sunstrate and Papaverine as control inhibitor. Test Sample Requirements: Minimum for 1) Screen: 60 ul of 10 mM stock -OR- 1 mg (pre-weighed) for 10 uM final testing. 2) Dose Response: 90 ul of 10 mM stock -OR- 1 mg (pre-weighed) for a top concentration at 10 uM.

human PDE10A2 Phosphodiesterase, PDE10A (gene 10846), sequence (Q9Y233 whole entry, looked up): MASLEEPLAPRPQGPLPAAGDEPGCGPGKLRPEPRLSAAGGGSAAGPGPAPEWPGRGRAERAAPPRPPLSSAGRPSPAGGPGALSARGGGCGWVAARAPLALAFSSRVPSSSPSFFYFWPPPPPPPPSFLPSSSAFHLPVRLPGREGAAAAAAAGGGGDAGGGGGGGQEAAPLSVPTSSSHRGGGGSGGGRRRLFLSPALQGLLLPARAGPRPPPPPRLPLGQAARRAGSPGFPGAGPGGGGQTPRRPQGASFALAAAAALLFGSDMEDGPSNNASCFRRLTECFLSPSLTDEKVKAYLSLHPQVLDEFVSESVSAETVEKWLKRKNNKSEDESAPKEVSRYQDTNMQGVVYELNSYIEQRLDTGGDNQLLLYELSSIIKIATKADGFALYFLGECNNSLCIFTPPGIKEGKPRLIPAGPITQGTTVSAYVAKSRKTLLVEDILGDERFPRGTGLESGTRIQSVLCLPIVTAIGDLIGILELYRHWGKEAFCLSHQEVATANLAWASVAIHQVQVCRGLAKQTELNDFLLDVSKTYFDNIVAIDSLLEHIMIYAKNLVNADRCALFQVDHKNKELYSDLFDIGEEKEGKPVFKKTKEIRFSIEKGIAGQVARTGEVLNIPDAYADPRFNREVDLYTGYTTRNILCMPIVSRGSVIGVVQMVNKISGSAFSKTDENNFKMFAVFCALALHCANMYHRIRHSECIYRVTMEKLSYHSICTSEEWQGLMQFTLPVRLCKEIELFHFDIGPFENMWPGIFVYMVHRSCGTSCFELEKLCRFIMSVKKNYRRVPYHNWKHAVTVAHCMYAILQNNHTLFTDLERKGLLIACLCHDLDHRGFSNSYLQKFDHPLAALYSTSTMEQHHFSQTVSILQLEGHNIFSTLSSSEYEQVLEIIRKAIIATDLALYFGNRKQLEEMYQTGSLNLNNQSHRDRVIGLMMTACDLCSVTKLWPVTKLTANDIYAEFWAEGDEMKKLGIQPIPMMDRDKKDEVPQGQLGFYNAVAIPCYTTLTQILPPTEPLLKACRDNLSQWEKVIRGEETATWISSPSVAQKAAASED

Structure (SMILES)	AC50
O=C(/C=C/c1ccc(O)cc1)CC(=O)/C=C/c1ccc(O)cc1	295 nM (active)
